Compounds with a hit are over-represented: about 10% of the library has one in this group of screens.
KB-V1 cytotox: qHTS assay for MDR1-selective chemotherapeutics: Primary screen using the drug-selected MDR subline cells KB-V1. 400,000 tested, 3.4% active. AID 1347076, 2019. Potency, µM (titrated, usually from 46.1 µM), actives largely listed as cytotoxic. KB-V1 MDR cells viability, CellTiter-Glo, 72 h; further: on the % scale 0 is the no-effect control and ±100 the full control effect; nearly all actives have a fitted effect of over 60% in size
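KB-V1 MDR subline cells in DMEM (phenol-red free, 10% FBS) exposed to compounds in qHTS concentration series for 72 h at 37 degrees C. Viability read by CellTiter-Glo luminescence; concentration-effect curves fitted after normalization and correction.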
KB-3-1 tox: qHTS assay for MDR1-selective chemotherapeutics: Primary screen using the parental adenocarcinoma cell KB-3-1; KB-3-1 viability, CellTiter-Glo ATP luminescence, 72 h; Potency, µM (doses to about 46.1 µM), most hits filed as cytotoxic; 400,000 tested, 1.4% active; AID 1347075, 2019; further: on the % scale 0 is the no-effect control and ±100 the full control effect; nearly all actives have a fitted effect of over 60% in size
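KB-3-1 cells, DMEM (no phenol red) + 10% FBS; compound by pin transfer, 72 h, 37 °C. Readout: CellTiter-Glo luminescence after 10 min. Data normalized, curve-fitted.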
Gal4-VP16 FLuc: VP16 counterscreen qHTS for inhibitors of ROR gamma transcriptional activity | Drosophila S2 Gal4-VP16 UAS-luciferase, luminescence, 20 h | Potency, µM (doses to about 53.6 µM), for the others: at the highest dose activity, negative = inhibition, actives largely listed as inhibitors | 310,000 tested, 3.5% active | AID 2546, 2010;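 further: Gal4-VP16 expression switched on by copper sulfate through the metallothionein promoter; on the % scale 0 is the no-effect control and ±100 the full control effect; nearly all actives have a fitted effect of over 50% in size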
RORgamma inh: qHTS for inhibitors of ROR gamma transcriptional activity. AID 2551, 2010. Nuclear receptor ROR-gamma (Mus musculus), P51450. 310,000 tested, 5.4% active. Potency, µM (top dose mostly 53.6 µM), for the others: at the top dose activity change, negative = inhibition, most hits filed as inhibitors. Drosophila S2 Gal4-RORgamma UAS-luciferase reporter, 20 h; further: on the % scale 0 is the no-effect control and ±100 the full control effect; nearly all actives have a fitted effect of over 60% in size
Target sequence (P51450 whole entry, looked up, the tested form may be a part): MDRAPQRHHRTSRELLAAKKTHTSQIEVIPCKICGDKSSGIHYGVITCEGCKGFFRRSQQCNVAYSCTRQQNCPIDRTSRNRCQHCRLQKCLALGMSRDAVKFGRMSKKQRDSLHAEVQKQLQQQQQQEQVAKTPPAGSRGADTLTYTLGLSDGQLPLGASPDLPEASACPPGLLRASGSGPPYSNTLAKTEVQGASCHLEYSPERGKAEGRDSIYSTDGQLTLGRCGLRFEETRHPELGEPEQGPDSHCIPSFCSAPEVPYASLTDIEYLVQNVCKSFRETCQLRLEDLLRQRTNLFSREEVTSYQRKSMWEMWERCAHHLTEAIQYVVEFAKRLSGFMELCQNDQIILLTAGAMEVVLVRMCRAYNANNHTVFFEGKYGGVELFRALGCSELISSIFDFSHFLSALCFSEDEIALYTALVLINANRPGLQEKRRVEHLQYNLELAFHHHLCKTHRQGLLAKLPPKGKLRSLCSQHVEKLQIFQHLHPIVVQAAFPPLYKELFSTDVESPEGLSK
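Luciferase reporter read in Schneider cells carrying Gal4-RORγ (mouse) and UAS-Photinus luciferase; cells given compound 1 h before 700 uM copper sulfate induction, then incubated 20 h at ambient temperature.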
SW480 rereplic: A quantitative high throughput screen for small molecules that induce DNA re-replication in SW480 colon adenocarcinoma cells; SW480 DNA re-replication, Hoechst DNA content imaging, 48 h; Potency, µM (top dose mostly 46.1 µM), without a hit: at the top dose re-replication activation, hits mostly activators; 340,000 tested, 1.8% active; AID 624297, 2012; further: % of control where 0% means no effect; nearly all actives have a fitted effect of over 55% in size
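DNA re-replication was detected as more nuclei of elevated Hoechst intensity after 48 hr exposure to compound (23 nL pinned per well of 250 cells).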
MCF10A rerep: A quantitative high throughput screen for small molecules that induce DNA re-replication in MCF 10a normal breast cells; MCF 10A DNA re-replication, Hoechst nuclear intensity, 48 h; Potency, µM (doses to about 46.1 µM), for inactives: at the top dose activity, positive = re-replication, actives largely listed as activators; 350,000 tested, 2.9% active; further: % of control where 0% means no effect; nearly all actives have a fitted effect of over 50% in size
Numbers without * were called inactive; i = inactive; ? = inconclusive; / = no result given; [ ] = another dose, or the depositor's remark. The call rests on the fitted dose curve; in most records, active means well fitted curve in the direction sought with a large enough effect; inconclusive means small, poorly fitted or top-dose-only effect, or another doubt; inactive means no such curve, though single readings can be large; an effect the other way counts as inactive or inconclusive. Potency means the concentration at half of the fitted maximal effect.

SMILES | KB-V1 cytotox | KB-3-1 tox | Gal4-VP16 FLuc | RORgamma inh | SW480 rereplic | MCF10A rerep
CCC(=O)N1CCc2cc(S(=O)(=O)NC(C(=O)NCCc3cccc(C)c3)C(C)C)ccc21 (centres undefined) | i | i | / | / | / | /
COC(=O)c1ccc(/C=N/NC(=S)NC(C)C)cc1 | i | i | 7.1µM* | 2µM* | 16µM* | ?
Oc1ccc(/C=N/Nc2cccc3cccnc23)c(O)c1 | i | i | -9%[0.365 µM] | 2.5µM* | 1% | -1%
Cc1ccc(-c2nnc(-c3ccccc3)c(-c3ccccc3)n2)cc1 | 18µM* | i | 5% | 23% | 3% | 22%
CC1CCCCN1C(=O)CSc1ccc(-c2ccc(F)cc2)nn1 (centres undefined) | 12µM* | i | -11% | 30% | -3% | -1%
c1ccc(-c2nc(NCCCN3CCOCC3)c3ccccc3n2)cc1 | 6.5µM* | i | 7% | -5% | 7% | ?
O=C(CCl)N1N=C(c2ccco2)CC1c1ccco1 (centres undefined) | ? | ? | ? | 10µM* | 21µM* | ?
Cc1ccc(/C=N/NC(=S)NC(C)C)o1 | i | i | 2.8µM* | 1.4µM* | 1% | 0%
COc1ccc(C(=O)CCNc2ccc3c(c2)OCCO3)cc1 | i | i | 8% | -34% | ? | 23µM*
CCOCCCNC(=O)c1cn(C)c2ccc(S(=O)(=O)N3CCCCC3)cc2c1=O | i | ? | -4% | -19% | -33% | 0%
C#CCNC(=O)C[C@@H]1C[C@@]2(C(=O)OC)CC(C)(C)CC=C2N(CCCCCCCC)C1=O | ? | i | / | / | / | /
Cc1ccc(NC(=O)c2nc(S(=O)(=O)Cc3ccccc3)ncc2Cl)cc1 | ? | 13µM* | 2.2µM* | ? | 20% | ?
O=C(Nc1ccccc1)N1CCN(c2cccc(C(F)(F)F)c2)CC1 | ? | i | -27% | 30% | -7% | -8%
COc1ccc(Oc2ncc3ncc(=O)n(Cc4ccc(F)cc4)c3n2)cc1 | / | / | -14% | -8% | / | /
Cc1nc2c(OCc3ccc(OC(F)F)cc3)cccn2c1N(C)C(=O)CCC1CCCC1 | ? | i | / | / | / | /
FC(F)(F)c1ccccc1Cc1c(-c2cccc(Cl)c2)nc2c3ccccc3ccn12 | i | i | / | / | / | /
COc1ccc(-c2nc3ccc(C)cn3c2CC2CCCCC2)cc1OC | i | ? | / | / | / | /
CCN(CC)CCNC(=O)c1[nH]c2ccccc2c1Sc1ccc(Cl)cc1 | i | i | / | / | / | /
Cc1cc2oc(=O)cc(CN3CCN(S(=O)(=O)/C=C/c4ccccc4)CC3)c2cc1C | 2.6µM* | i | -13% | 24% | 15% | 3%
COc1ccc(CN2C(=O)N(c3cccc(C)c3)C(=O)C2CC(=O)Nc2ccc(F)cc2)cc1OC (centres undefined) | i | i | / | / | / | /
O=C(Cn1nnc(-c2cccc(C(F)(F)F)c2)n1)NCc1ccc(F)cc1 | ? | i | / | / | / | /
COc1ccc(OC)c2sc(NC(=O)C3CC3)nc12 | i | i | 8% | 8% | -17% | -3%
CCn1c(-c2cccc(Br)c2)n[nH]c1=S | ? | ? | 7.1µM* | 10µM* | -3% | 0%
O=C(CSc1nc2[nH]c(=O)cc(O)c2s1)Nc1nncs1 | i | i | / | / | 9% | -4%
COc1ccc(NC(=S)c2ccccc2)cc1 | i | i | 2% | -44% | 5% | -4%
SMILES | KB-V1 cytotox | KB-3-1 tox | Gal4-VP16 FLuc | RORgamma inh | SW480 rereplic | MCF10A rerep
COc1ccc(C(=O)Nc2nc3ccccc3s2)c(OC)c1 | 6.5µM* | 7.3µM* | / | / | ? | ?
COc1ccc(CNc2ccc3c(c2)ncn3C)cc1OC | ? | ? | 3% | 5% | 10µM* | 24%
COc1ccc(Cl)cc1NC(=O)CN(C)CC(=O)Nc1cccc(S(=O)(=O)N2CCCC2)c1 | ? | i | / | / | 22% | ?
COc1cccc(C2=NOC(C(=O)Nc3cccnc3)C2)c1 (centres undefined) | 16µM* | i | -8% | 41% | 0% | -5%
CC(C)Cc1nc(N2CCCCC2)c(C#N)c2c1CCC2 | i | i | -10% | 19% | 5% | ?
Cc1ccc2nc(-c3ccc(C)c(NC(=O)COc4ccc(Br)cc4)c3)oc2c1 | i | ? | / | / | / | /
CCCCN1C(=S)NC[C@@H]1Cc1ccc(O)cc1 | i | i | -9% | 6% | -58% | -5%
CC1CC(C)(C)CC2(C1)NC(=S)N(c1ccccc1)N2 (centres undefined) | i | i | ? | 7.1µM* | -2% | 6%
Cc1cc(C)c(C#N)c(SCC(=O)Nc2nnc(-c3ccccc3)s2)n1 | i | i | 3% | 24% | 1% | 10µM*
COc1ccc(-c2cc(C)no2)cc1S(=O)(=O)NC1CCC(C)CC1 (centres undefined) | i | i | / | / | / | /
N#C/C(=C\c1ccc(N2CCOCC2)c([N+](=O)[O-])c1)c1nc2ccccc2[nH]1 | 10µM* | ? | ? | ? | -42% | 10%
Cc1cc(Nc2nc3ccccc3nc2Cl)n(-c2ccccc2)n1 | 13µM* | ? | -3% | -43% | ? | 13µM*
COc1ccc(CCNC(=O)c2ccc3nc(N4CCCCC4)sc3c2)cc1OC | 18µM* | i | ? | 2.2µM* | -5% | 18%
Nc1ccc(C(=O)OCC(=O)N2c3ccccc3Sc3ccccc32)cc1[N+](=O)[O-] | 6.5µM* | ? | -7% | 39% | -6% | ?
COc1cc(NC(=O)Cn2c(=O)oc3cc(S(=O)(=O)N4CCCCCC4)ccc32)cc(OC)c1 | ? | i | / | / | / | /
COc1ccc(NC(=S)N/N=C/c2cccn2Cc2ccc(F)cc2Cl)cc1 | ? | ? | 2.8µM* | 0.79µM* | -4% | ?
COc1cc(SC)ccc1C(=O)Nc1cccc(C)n1 | i | i | 0% | -36% | -1% | ?
Cc1ccc(Nc2nnc(SCC(=O)c3ccc(Br)s3)s2)c(C)c1 | i | i | ? | 35µM* | 2% | 4%
CCOC(=O)CSc1nc2c(sc(=S)n2-c2ccccc2OC)c(=O)n1Cc1ccco1 | 9.2µM* | i | 8% | -8% | 7% | 4%
COc1ccc(N2CCN(C3CCCN(S(=O)(=O)c4ccc(C)cc4C)C3)CC2)cc1 (centres undefined) | i | 26µM* | -14% | 22% | ? | ?
O=C(Nc1ccc(-c2nc3ccccc3[nH]2)cc1)c1ccc2c(c1)OCCO2 | i | ? | / | / | / | /
Cc1nc(NC(=O)c2cc3ccccc3o2)sc1C | i | i | ? | 10µM* | 7% | -13%
CCCCCC(=O)NC(=S)NNC(=O)CC | i | i | -4% | 11µM* | 4% | 2%
Cn1c(=O)n2n(c1=O)[C@H]1[C@H](O)[C@H]3O[C@@H]3/C(=N/OCc3ccccc3)[C@@H]1CC2 | / | / | 11%[10 µM] | 0%[10 µM] | / | /

Bioassay records (PubChem)
